Results filed as inconclusive are left out. Activity calls are given as the source filed them. The calls were made as follows: active = hit-call score of the fitted dose curve at least 0.9, where 1 is the maximum; inconclusive = response in the unintended direction; inactive = score below 0.9.

Usually AC50 stands for the concentration at which the activity in the assay is half-maximal.

The nature of this test: ERF_FR_GPCR_rPY2: Eurofins (ERF) G Protein-Coupled Receptor (GPCR) Radioligand Binding LeadHunter Assay for rat P2Y Receptor (Non-Selective) Agonism. Here is the method: ERF_FR_GPCR_rPY2 is a biochemical, single-readout assay that uses extracted gene-proteins in a cell-free assay. Measurements were taken 1 hour after chemical dosing in a 96-well plate. See Non-Selective Rat P2Y GPCR Binding (Agonist Radioligand) Assay, Cerep.ERF_FR_GPCR_rPY2 is an assay component calculated from the ERF_FR_GPCR_rPY2 assay. It is designed to measure radioligand binding using a type of binding reporter as detected by scintillation counting with radiometry technology.Data from the assay component ERF_FR_GPCR_rPY2 was analyzed at the assay endpoint, ERF_FR_GPCR_rPY2, in the positive analysis fitting direction relative to DMSO as the negative control and baseline of activity. Using a type of binding reporter, gain-of-signal activity can be used to understand changes in binding as they relate to gene P2RY1. To generalize the intended target to other relatable targets, this assay endpoint is annotated to the gpcr intended target family, where the subfamily is P2Y.
Rat cells are incubated for 60 minutes at room temprature with [35S]dATPalpha S (10 nM) ligand and Datpalphas as control inhibitor. Test Sample Requirements: Minimum for 1) Screen: 60 ul of 10 mM stock -OR- 1 mg (pre-weighed) for 10 uM final testing. 2) Dose Response: 90 ul of 10 mM stock -OR- 1 mg (pre-weighed) for a top concentration at 10 uM.
Take `O=C(/C=C/c1ccc(O)cc1)CC(=O)/C=C/c1ccc(O)cc1`: the AC50 was 0.937 µM (active).
